Experimental findings from ChEMBL document CHEMBL3988442, “University of Dundee, Small-Polar-MMV Screening Library” (2021) are described below.

For some of these results: Entries with a potency or affinity are not part of this list.

Holding throughout (design): scale not given: direction of the effect not stated beside the values
Experiment [1] concerns the target Protein translocase subunit SecA (Escherichia coli (strain K12)) (UniProt P10408). Briefly: Assay to Identify E. coli SecA ATPase Inhibitors. The format is functional. As to conditions: 30 µM.
Experiment [2] addresses T1, Ubiquitin-activating enzyme e1, putative (Leishmania donovani (strain BPK282A1)) (UniProt E9BSI1).
T1 sequence (whole entry): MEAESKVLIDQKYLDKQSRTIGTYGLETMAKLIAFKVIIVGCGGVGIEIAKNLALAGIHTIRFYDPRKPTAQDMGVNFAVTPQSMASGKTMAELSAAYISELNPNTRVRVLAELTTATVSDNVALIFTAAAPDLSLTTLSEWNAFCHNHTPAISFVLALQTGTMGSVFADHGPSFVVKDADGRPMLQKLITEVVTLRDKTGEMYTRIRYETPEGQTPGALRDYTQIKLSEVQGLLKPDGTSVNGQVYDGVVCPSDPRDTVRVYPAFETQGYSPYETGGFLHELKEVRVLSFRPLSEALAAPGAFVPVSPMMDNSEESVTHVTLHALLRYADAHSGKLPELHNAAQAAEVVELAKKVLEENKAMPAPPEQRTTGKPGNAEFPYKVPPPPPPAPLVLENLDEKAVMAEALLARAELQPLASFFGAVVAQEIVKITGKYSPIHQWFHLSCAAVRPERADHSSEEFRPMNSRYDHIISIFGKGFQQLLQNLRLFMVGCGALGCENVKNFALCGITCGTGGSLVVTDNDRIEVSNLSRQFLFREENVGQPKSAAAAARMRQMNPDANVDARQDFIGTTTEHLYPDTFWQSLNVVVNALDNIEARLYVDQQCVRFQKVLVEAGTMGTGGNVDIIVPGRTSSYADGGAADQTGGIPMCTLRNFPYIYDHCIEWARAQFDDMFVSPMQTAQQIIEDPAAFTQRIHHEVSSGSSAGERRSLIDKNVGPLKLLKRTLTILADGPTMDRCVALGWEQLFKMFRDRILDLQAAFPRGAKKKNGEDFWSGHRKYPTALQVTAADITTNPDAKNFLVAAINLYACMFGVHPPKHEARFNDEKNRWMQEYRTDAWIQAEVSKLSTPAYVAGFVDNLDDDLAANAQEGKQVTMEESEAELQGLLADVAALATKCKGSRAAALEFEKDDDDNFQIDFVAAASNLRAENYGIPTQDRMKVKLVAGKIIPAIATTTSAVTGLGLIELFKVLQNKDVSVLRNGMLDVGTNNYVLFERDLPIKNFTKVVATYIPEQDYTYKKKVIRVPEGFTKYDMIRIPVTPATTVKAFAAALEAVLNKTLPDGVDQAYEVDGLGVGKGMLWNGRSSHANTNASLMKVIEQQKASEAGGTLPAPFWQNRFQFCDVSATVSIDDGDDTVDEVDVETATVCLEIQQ
Briefly: Leishmania donovani Ubiquitin Activating Enzyme (LdE1). It is filed as functional. As to conditions: 30 µM.

For experiment [3], the target named is AMP-activated protein kinase, AMPK (Homo sapiens) (UniProt P54646+O43741+P54619+Q9UGJ0+Q9Y478+Q13131+Q9UGI9). Briefly: AMP-dependent Kinase enzyme assay. An in vitro enzyme assay that detects ADP turnover that is directly proportional to AMPK activity. This uses naive AMPK that is activated during the assay with MK-8722. It is filed as functional. As to conditions: 30 µM.

For experiment [4], the target named is Sialic acid-binding Ig-like lectin 9 (Homo sapiens) (UniProt Q9Y336). Briefly: Hs-Siglec9 ALPHAscreen SOP 20170721. As to conditions: 10 µM.
In experiment [5] the test system is Trypanosoma cruzi. Briefly: Trypanosoma cruzi phosphomannomutase and mannose-1-phosphate guanylyltransferase assay. The format is functional. As to conditions: 10 µM.
Experiment [6] has as its target T2, Arginase-2, mitochondrial (Homo sapiens) (UniProt P78540).
T2 sequence (whole entry): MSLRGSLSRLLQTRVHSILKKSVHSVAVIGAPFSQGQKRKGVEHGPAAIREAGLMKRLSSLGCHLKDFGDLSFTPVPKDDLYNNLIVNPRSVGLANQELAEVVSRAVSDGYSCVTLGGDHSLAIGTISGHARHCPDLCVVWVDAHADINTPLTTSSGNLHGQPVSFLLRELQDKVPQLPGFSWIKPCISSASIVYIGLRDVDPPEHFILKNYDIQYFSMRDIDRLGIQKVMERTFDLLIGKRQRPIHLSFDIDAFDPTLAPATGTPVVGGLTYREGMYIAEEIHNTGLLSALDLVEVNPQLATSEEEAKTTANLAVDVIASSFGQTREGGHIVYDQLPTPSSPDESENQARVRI
Briefly: in vitro enzyme assay to detect the production of urea directly proportional to the activity of Arginase II. Note: in the data most compounds retested in dose-response had high values. As to conditions: 33.3 µM. It is filed as functional.

The target of experiment [7] is T3, Proteasome subunit beta (Trypanosoma cruzi) (UniProt O96673).
T3 sequence (whole entry): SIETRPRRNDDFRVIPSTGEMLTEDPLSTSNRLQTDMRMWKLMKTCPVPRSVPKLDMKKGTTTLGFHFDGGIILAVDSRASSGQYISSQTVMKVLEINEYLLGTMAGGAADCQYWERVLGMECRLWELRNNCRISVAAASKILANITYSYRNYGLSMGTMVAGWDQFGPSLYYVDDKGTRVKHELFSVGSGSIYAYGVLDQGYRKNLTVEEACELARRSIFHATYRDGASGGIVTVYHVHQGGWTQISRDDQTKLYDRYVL
Briefly: Trypanosoma cruzi proteasome chymotrypsin-like activity (TcProtChymo) assay. Note: in the data most compounds retested in dose-response had high values. As to conditions: 9.37 µM. The format is functional.

The species entered for experiment [8] is Homo sapiens. Briefly: To identify inhibition of the IFN signalling (Jak-Stat) pathway via expression of an eGFP reporter gene under the control of an IFN-stimulated response element (ISRE) containing MxA promoter. The format is functional. As to conditions: 30 µM. (A reporter such as luciferase makes a cellular process visible.)
The target of experiment [9] is T4, Tyrosyl-tRNA synthetase, putative (Trypanosoma cruzi (strain CL Brener)) (UniProt Q4DSP6).
T4 sequence (whole entry): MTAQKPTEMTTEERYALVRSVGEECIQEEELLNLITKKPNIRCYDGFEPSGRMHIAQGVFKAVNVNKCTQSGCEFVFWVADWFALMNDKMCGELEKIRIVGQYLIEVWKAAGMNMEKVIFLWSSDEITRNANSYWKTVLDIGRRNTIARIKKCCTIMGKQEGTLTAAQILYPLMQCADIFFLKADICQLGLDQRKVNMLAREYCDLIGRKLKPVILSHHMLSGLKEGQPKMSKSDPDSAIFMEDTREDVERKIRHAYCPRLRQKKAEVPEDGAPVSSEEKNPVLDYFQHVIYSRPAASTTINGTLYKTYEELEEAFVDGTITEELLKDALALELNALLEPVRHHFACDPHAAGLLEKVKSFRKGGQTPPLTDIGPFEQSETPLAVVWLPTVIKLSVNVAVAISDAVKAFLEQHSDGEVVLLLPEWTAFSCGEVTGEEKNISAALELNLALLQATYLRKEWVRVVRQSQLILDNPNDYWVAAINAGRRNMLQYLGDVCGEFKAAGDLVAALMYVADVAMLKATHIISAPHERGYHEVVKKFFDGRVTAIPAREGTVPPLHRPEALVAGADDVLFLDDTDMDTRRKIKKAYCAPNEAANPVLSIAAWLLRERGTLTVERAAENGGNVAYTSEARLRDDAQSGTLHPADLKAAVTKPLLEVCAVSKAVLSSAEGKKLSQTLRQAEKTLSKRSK
Briefly: Trypanosoma cruzi tyrosyl tRNA synthetase (TcYRS) _High Tyrosine SOP. Note: in the data most compounds retested in dose-response had high values. As to conditions: 30 µM. The format is functional.

Experiment [10] deals with T4, Tyrosyl-tRNA synthetase, putative (Trypanosoma cruzi (strain CL Brener)). Briefly: Trypanosoma cruzi tyrosyl tRNA synthetase (TcYRS) SOP. The format is functional. As to conditions: 30 µM.
Experiment [11] addresses Chromo domain-containing protein 1 (Saccharomyces cerevisiae (strain ATCC 204508 / S288c) (Baker's yeast)) (UniProt P32657). Briefly: ScCHD-1 Enzyme Inhibition Assay. Note: in the data most compounds retested in dose-response had high values. It is filed as functional. As to conditions: 30 µM.

Sequence of Protein translocase subunit SecA (Escherichia coli (strain K12)) (P10408 whole entry): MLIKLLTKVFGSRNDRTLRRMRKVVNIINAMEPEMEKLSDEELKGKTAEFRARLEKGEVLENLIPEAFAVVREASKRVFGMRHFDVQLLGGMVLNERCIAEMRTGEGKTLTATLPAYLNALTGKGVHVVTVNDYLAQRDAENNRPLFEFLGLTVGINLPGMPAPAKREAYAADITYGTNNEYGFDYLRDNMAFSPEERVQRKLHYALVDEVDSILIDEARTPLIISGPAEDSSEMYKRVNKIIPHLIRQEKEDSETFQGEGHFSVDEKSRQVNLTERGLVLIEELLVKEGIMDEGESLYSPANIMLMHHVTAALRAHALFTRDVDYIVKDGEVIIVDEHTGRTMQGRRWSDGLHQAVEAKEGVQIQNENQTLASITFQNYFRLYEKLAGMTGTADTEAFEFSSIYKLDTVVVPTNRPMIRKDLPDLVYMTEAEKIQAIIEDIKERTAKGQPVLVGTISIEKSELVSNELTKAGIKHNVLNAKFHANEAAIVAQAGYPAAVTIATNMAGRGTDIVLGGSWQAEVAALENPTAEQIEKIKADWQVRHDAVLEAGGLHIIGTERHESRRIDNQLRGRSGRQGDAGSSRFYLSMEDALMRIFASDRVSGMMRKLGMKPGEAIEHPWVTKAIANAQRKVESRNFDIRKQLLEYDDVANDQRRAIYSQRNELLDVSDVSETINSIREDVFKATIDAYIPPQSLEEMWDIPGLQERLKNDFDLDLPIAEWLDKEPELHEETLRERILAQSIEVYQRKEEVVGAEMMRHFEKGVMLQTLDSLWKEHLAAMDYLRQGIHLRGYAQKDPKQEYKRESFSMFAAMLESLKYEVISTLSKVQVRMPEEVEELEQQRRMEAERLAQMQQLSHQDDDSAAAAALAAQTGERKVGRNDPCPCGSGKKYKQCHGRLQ
Sequence of Chromo domain-containing protein 1 (Saccharomyces cerevisiae (strain ATCC 204508 / S288c) (Baker's yeast)) (P32657 whole entry, the tested form may be a part): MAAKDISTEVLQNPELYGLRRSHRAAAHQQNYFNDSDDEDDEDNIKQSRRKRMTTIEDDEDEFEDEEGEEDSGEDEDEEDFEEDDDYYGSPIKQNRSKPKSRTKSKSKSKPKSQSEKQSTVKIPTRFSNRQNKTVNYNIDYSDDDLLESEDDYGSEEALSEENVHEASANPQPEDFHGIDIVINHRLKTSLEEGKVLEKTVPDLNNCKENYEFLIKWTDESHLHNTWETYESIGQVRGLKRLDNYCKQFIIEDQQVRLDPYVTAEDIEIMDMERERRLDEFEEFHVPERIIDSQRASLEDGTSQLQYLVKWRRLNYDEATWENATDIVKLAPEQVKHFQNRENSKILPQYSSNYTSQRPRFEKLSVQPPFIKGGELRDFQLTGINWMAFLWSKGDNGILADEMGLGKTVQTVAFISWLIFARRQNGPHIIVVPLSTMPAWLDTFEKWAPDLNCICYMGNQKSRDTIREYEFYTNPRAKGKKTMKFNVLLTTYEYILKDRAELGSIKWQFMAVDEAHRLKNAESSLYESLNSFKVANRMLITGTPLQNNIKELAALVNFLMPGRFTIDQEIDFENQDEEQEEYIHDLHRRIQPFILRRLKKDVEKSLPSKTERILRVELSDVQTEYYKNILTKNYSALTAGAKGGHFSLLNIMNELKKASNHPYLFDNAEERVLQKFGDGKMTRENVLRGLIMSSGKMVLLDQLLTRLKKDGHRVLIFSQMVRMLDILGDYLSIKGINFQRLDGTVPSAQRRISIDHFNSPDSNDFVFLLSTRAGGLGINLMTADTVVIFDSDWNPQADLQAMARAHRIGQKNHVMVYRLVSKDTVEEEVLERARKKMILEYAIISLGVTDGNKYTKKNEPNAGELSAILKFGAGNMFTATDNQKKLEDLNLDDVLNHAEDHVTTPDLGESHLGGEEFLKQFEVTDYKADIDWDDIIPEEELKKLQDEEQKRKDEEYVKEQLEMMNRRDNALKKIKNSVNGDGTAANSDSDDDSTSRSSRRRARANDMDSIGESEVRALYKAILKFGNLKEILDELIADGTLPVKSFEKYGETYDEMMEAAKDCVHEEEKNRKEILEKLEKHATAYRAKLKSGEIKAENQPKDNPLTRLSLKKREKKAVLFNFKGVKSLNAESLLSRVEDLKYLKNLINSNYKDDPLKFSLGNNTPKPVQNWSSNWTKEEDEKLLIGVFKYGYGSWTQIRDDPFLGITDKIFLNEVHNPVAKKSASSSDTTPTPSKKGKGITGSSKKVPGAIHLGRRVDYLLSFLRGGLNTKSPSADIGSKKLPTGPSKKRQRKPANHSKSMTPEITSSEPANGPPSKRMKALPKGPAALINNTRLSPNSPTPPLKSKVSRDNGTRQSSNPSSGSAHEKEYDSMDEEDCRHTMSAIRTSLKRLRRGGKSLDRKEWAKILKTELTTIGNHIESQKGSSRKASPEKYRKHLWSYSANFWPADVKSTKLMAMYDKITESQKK
Sequence of Sialic acid-binding Ig-like lectin 9 (Homo sapiens) (Q9Y336 whole entry): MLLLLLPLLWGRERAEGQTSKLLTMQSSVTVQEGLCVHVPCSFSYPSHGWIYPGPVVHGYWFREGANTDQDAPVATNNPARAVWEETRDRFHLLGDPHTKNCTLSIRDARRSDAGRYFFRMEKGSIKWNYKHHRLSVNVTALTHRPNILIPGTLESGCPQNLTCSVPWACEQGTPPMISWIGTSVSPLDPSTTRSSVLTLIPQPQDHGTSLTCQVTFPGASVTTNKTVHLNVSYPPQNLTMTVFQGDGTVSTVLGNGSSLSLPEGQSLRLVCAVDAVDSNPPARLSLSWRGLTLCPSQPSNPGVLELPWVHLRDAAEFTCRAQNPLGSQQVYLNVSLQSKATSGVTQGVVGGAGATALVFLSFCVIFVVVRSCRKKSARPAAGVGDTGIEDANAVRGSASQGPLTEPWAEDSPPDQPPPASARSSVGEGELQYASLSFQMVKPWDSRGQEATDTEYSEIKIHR

As for `Cc1cccc(-n2cc(C(=O)N3CCCC(n4ccnc4)C3)nn2)c1` (stereo unspecified), the Percent Effect in experiment [1] was -3.01%; in [2], 15.6%; in experiment [3], 7.1%; in experiment [4] it was -13.5%; in experiment [5], -5.58%; in experiment [6] it was -3.16%. For the same compound, the Percent Effect in experiment [7] is 14.6%; in experiment [8], 21.7%; in experiment [9] it was 1.91%; in experiment [10], 11.8%; in experiment [11], -17.4%.

For `COCCC(=O)N1CCC2(COCc3cnc(N4CCOCC4)nc32)C1` (stereo unspecified), the Percent Effect is -4.87% in [1]; 10.7% in [2]; 18.4% in experiment [3]; -1.98% in experiment [4]; -5.51% in experiment [5]; 2.1% in experiment [6]. In addition, the Percent Effect in experiment [7] is 8.02%; in [8] it was 11.9%; in [9], 0%; in experiment [10], 6.41%; in experiment [11] it was -0.906%.

For the compound `c1ccc(C[C@H]2[C@H](N3CCOCC3)CCN2Cc2cccnc2)cc1`, the Percent Effect was -1.09% in [1]; 2.67% in experiment [2]; 3.8% in [3]; 7.7% in experiment [4]; -5.21% in [5]; -56.1% in [6]. The Percent Effect in experiment [7] was 4.1%; in experiment [8], -7.93%; in experiment [9] it was 1.04%; in experiment [10] it was 12.5%; in [11] it was -4.71%.

Consider `CN(Cc1ccco1)Cc1ccccc1CNC(=O)c1cc[nH]n1`, for which the Percent Effect in experiment [1] is -2.78%; in experiment [2], 0%; in [3] it was -0.254%; in [4] it was 5.67%; in [5], -6.56%; in experiment [6], 0.952%. The Percent Effect in experiment [7] was 15.2%; in [8], 18.9%; in experiment [9], 1.59%; in experiment [10], 4.88%; in experiment [11] it was -4.37%.

`CC(C)c1nc(CN2CCN(C(C)c3nc(C4CC4)no3)CC2)no1` (stereo unspecified): the Percent Effect in experiment [1] was -0.845%; in [2] it was -3.8%; in experiment [3] it was 4.42%; in experiment [4] it was 1.01%; in experiment [5] it was -1.13%; in experiment [6], 1.07%. The Percent Effect is 3.09% in experiment [7]; -8.78% in [8]; 2.08% in [9]; 2.53% in [10]; 2.13% in experiment [11].

For the compound `COc1cc(CNCCc2nc(C)cs2)cc2c1OCCO2`, the Percent Effect in experiment [1] was -2.37%; in experiment [2] it was 5.26%; in experiment [3], 1.5%; in experiment [4], 15.7%; in experiment [5] it was -1.13%; in [6] it was -3.06%. In addition, the Percent Effect is 12.5% in experiment [7]; 10.1% in experiment [8]; 4.41% in experiment [9]; 12.2% in experiment [10]; -7.14% in [11].

In the case of `O=C(CCN1CCCC1C1CCCCC1)N1CCc2sccc2C1` (stereo unspecified), the Percent Effect is -3.42% in experiment [1]; -48.6% in [2]; 11.2% in experiment [3]; -0.447% in experiment [4]; 5.75% in experiment [5]; -5.21% in experiment [6]. Also, the Percent Effect in [7] was -0.18%; in [8], -25.7%; in experiment [9] it was 14.3%; in experiment [10], 11.1%; in experiment [11], 10.3%.

With `Cn1cc(CN2CCC3(C2)CN(Cc2ccsc2)C3)cn1`, the Percent Effect was -5.1% in experiment [1]; 2.6% in experiment [2]; -2.26% in experiment [3]; 5.86% in [4]; 3.64% in experiment [5]; 1.38% in [6]. Further, the Percent Effect is 10.5% in experiment [7]; -4.61% in experiment [8]; 3.23% in experiment [9]; 8.64% in experiment [10]; 1.08% in [11].

Take `CCn1nccc1CNC(=O)C1CC1`: the Percent Effect was -5.07% in experiment [1]; 10.4% in experiment [2]; -0.00833% in experiment [3]; 7.25% in experiment [4]; 5.61% in experiment [5]; -4.14% in [6]. Moreover, the Percent Effect in [7] was 10.7%; in experiment [8] it was -23.9%; in experiment [9] it was 8.6%; in [10], 18.5%; in experiment [11] it was 132%.

With `O=C(Cn1cccnc1=O)NC(Cc1cccs1)c1ccccn1` (stereo unspecified), the Percent Effect in experiment [1] was -3.91%; in experiment [2], 9.46%; in experiment [3] it was 6.77%; in experiment [4], 0.0436%; in experiment [5], 2.57%; in experiment [6] it was 5.8%. Also, the Percent Effect is 8.27% in experiment [7]; 15.5% in experiment [8]; 5.38% in [9]; 11.7% in experiment [10]; -11.5% in experiment [11].

As to `CC(=O)N1CCN(Cc2csc(-c3cnn(C)c3)n2)CC1`, the Percent Effect in experiment [1] is -5.28%; in [2], 7.89%; in experiment [3], -1.26%; in [4] it was 6.08%; in experiment [5], 9.21%; in experiment [6] it was -1.53%. Also, the Percent Effect in [7] was 2.17%; in experiment [8] it was 3.43%; in [9] it was 4.41%; in experiment [10], 9.76%; in [11], -7.33%.
